High-throughput results from PubChem BioAssay.
The full list was thinned out, with hits kept by preference.
DUX4 txn inh = blocks DUX4-driven transcriptional activation | activity change, negative = inhibition, % (concentration not given with the values) | actives 0.8% (n = 37,000) | AID 1224904 | 293T-iDUX4 ZSCAN4-Gaussia luciferase reporter, 24 h; active compounds read low;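 active = mean inhibition of at least 10% in the main channel, exceeding the control channel by a set limit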;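 note: 0% = median of neutral control wells and -100% = median of positive control wells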
An asterisk follows results filed as active; ! = not confirmed by another sample.

SMILES	DUX4 txn inh
CO[C@H](CN(C)S(=O)(=O)c1cccc(Cl)c1)[C@@H](C)CN([C@@H](C)CO)S(=O)(=O)c1cccc(Cl)c1	7
O=C(c1ccc2c(c1)OCO2)N1CC[C@@H]2[C@H](CO)Nc3ccc(-c4ccccc4)cc3[C@@H]21	5
COc1cccc(CN2CC3(C2)[C@H](c2ccccc2)[C@@H](CO)N3Cc2ccccc2OC)c1	-36*
CO[C@H]1CN(C)C(=O)c2ccc(NC(=O)C3CCC3)cc2OC[C@@H](C)N(Cc2ccncc2)C[C@@H]1C	-3
OC[C@H]1[C@@H](c2ccc(C#Cc3cccnc3)cc2)[C@@H]2CN(Cc3ccccc3F)CCCCN12	-51*
Cc1ccccc1-c1ccc([C@@H]2[C@@H](CO)N3CCCCN(S(=O)(=O)c4ccc(F)cc4)C[C@H]23)cc1	-40*
COc1ccc(C#Cc2ccc([C@@H]3[C@@H](CO)N4CCCCN(Cc5ccncc5)C[C@@H]34)cc2)cc1	-45*
COc1ccccc1CN1[C@@H]2CNC[C@H]1C2c1ccc(-c2ccc(C#N)cc2)cc1 (stereo partly drawn)	1
N#Cc1cccc(-c2ccc(C3[C@@H]4CN(C(=O)C5CCCCC5)C[C@H]3N4)cc2)c1 (stereo partly drawn)	-52*!
C[C@@H]1CN([C@H](C)CO)C(=O)c2c(c3ccccc3n2C)-c2ccccc2CO[C@@H]1CN(C)Cc1ccc(O)cc1	-8
COc1ccccc1-c1ccc(C2[C@@H]3CN(S(=O)(=O)c4ccc(C)cc4)C[C@H]2N3)cc1 (stereo partly drawn)	-34*!
CO[C@H]1CC[C@H]2CCN(C)C(=O)C[C@@H](c3ccccc3)CN(C)C(=O)c3cc(C#N)ccc3OC[C@@H]1O2	2
C[C@H]1CN([C@@H](C)CO)C(=O)c2cc(-c3cccc(C#N)c3)cnc2O[C@H]1CN(C)Cc1ccc(F)cc1	0
C[C@H](CO)N1C[C@H](C)[C@H](CN(C)Cc2ccc(-c3ccccc3)cc2)OCc2ccccc2-c2ccccc2C1=O	-7
C[C@@H]1CN([C@@H](C)CO)C(=O)c2cc(C#CC(C)(C)O)cnc2O[C@@H]1CN(C)Cc1ccccn1	5
COCC(=O)Nc1ccc2c(c1)C(=O)N(C)C[C@H](OC)[C@H](C)CN(C(C)=O)[C@H](C)CO2	3
COc1cccc(C#Cc2ccc3c(c2)[C@@H]2[C@@H](CCN2C(=O)c2ccccc2F)[C@@H](CO)N3)c1	8
COC(=O)[C@@H]1[C@@H](CO)[C@@H]2Cn3c(ccc(-c4ccccc4)c3=O)[C@@H]2N1C(=O)CC1CC1	-4
N#Cc1ccc(-c2ccc(C3[C@@H]4CN(C(=O)C5CCCCC5)C[C@H]3N4)cc2)cc1 (stereo partly drawn)	-52*!
CCC(=O)N1[C@@H](CO)[C@@H](c2ccc(-c3cccc(F)c3)cc2)[C@@H]1CN(C)C(C)=O	-1
Cn1cnc(S(=O)(=O)N2CCCCN3[C@H](C2)[C@H](c2ccc(-c4cccc(F)c4)cc2)[C@@H]3CO)c1	9
CC(C)(O)C#Cc1ccc([C@H]2[C@H]3CN(Cc4ccccc4F)CCCCN3[C@H]2CO)cc1	3
COc1ccccc1CN1[C@@H]2CNC[C@H]1C2c1ccc(-c2ccncc2)cc1 (stereo partly drawn)	14
CC(=O)N1C[C@@H]2[C@H](c3ccccc31)[C@H](CO)N2C(=O)CC1CC1	1
Cc1cccc(-c2ccc([C@@H]3[C@@H](CO)N4CCCCN(CCC(F)(F)F)C[C@@H]34)cc2)c1	-56*
SMILES	DUX4 txn inh
C[C@H](CO)N1C[C@H](C)[C@H](CN(C)C(=O)Cc2ccccc2)OCCCC[C@H](C)Oc2ccc(NC(=O)c3ccncc3)cc2C1=O	6
CCCC#Cc1ccc([C@H]2[C@H](CO)N3CCCCN(Cc4ccncc4)C[C@@H]23)cc1	20
O=C(CN1CCOCC1)NCC[C@@H]1CC[C@@H](NC(=O)c2ccc3c(c2)OCO3)[C@H](CO)O1	8
COCC(=O)N1CC[C@@H]2[C@@H](CO)Nc3ccc(-c4ccc(C#N)cc4)cc3[C@@H]21	23
O=C(C1CC1)N1CCCCN2[C@H](C1)[C@H](c1ccc(-c3cccc(F)c3)cc1)[C@@H]2CO	1
O=C(c1ccccc1F)N1CC[C@@H]2[C@@H](CO)Nc3ccc(C#Cc4ccccc4F)cc3[C@@H]21	-3
CN1C(=O)c2cc(NC(=O)c3ccc(C(F)(F)F)cc3)ccc2OC[C@H]2O[C@H](CC(=O)NC3Cc4ccccc4C3)CC[C@@H]21	5
Cc1ccccc1S(=O)(=O)N1CCCCN2[C@H](C1)[C@@H](c1ccc(-c3cccnc3)cc1)[C@@H]2CO	-5
O=C(Nc1ccc(F)cc1)N1CCCCN2[C@H](C1)[C@H](c1ccc(-c3cccc(F)c3)cc1)[C@@H]2CO	9
CN1c2ccc(C#Cc3ccccc3F)cc2[C@H]2[C@H](CCN2C(=O)c2cnccn2)[C@H]1CO	-29*
Cc1noc(C)c1NC(=O)N(C)C[C@H]1Oc2c(NC(=O)C3CCOCC3)cccc2C(=O)N([C@@H](C)CO)C[C@H]1C	-4
CO[C@H]1CN(C)C(=O)c2cc(NC(=O)C3CCOCC3)ccc2OC[C@@H](C)N(C(C)=O)C[C@H]1C	8
O=C(Nc1ccccc1F)N1CCCCN2[C@H](C1)[C@H](c1ccc(C#Cc3cccnc3)cc1)[C@@H]2CO	-10
OC[C@@H]1[C@H](c2ccc(C#CC3(O)CCCC3)cc2)[C@H]2CN(Cc3ccncc3)CCCCN12	2
CN1c2ccc(Br)cc2[C@H]2[C@H](CCN2C(=O)c2cccc(F)c2)[C@H]1CO	-9
COc1ccc(C#Cc2ccc3c(c2)[C@@H]2[C@@H](CCN2C(=O)c2ccccc2F)[C@H](CO)N3C)cc1	4
C[C@@H]1CN([C@H](C)CO)C(=O)c2c(c3ccccc3n2C)-c2ccccc2CO[C@H]1CN(C)Cc1ccc(C(F)(F)F)cc1	3
O=C(c1ccncc1)N1C[C@@H]2[C@H](c3ccccc31)[C@H](CO)N2C(=O)c1ccccn1	-4
Cc1ccccc1S(=O)(=O)N1CCCCN2[C@H](CO)[C@@H](c3ccc(-c4cccc(F)c4)cc3)[C@@H]2C1	-20*
CN(C)C(=O)[C@H]1[C@H](CO)[C@H]2Cn3c(cccc3=O)[C@@H]1N2CC1CCCCC1	7
C[C@@H]1CCCCO[C@H](CN(C)Cc2ccc(Cl)c(Cl)c2)[C@@H](C)CN([C@@H](C)CO)C(=O)c2cc(NC(=O)Nc3ccc4c(c3)OCO4)ccc2O1	-1
C[C@@H]1CN([C@@H](C)CO)C(=O)c2ccccc2-c2ccccc2CO[C@@H]1CN(C)Cc1ccc(Cl)c(Cl)c1	-31*
CCCNC(=O)N1[C@H](CO)[C@H]2c3ccccc3N(C)C[C@H]21	-1
COc1ccccc1CN1[C@@H](CO)[C@@H](c2ccccc2)C12CN(C(C)=O)C2	3
N#C[C@@H]1[C@@H](c2ccc(/C=C/c3ccccc3)cc2)[C@@H](CO)N1C(=O)C1CCC1	0
SMILES	DUX4 txn inh
COc1ccccc1-c1ccc([C@H]2[C@H](CO)N3CCCCN(Cc4ccncc4)C[C@@H]23)cc1	2
CCc1nc(N2[C@H](CO)[C@H](c3ccccc3-c3ccc(F)cc3)[C@@H]2C#N)sc1C	-1
CCCNC(=O)Nc1ccc2c(c1)C(=O)N(C)C[C@H](OC)[C@@H](C)CN(Cc1cccnc1)[C@H](C)CO2	3
CCCC#Cc1ccc([C@H]2[C@H]3CN(S(=O)(=O)Cc4ccccc4)CCCCN3[C@H]2CO)cc1	11
C[C@@H]1CCCCO[C@H](CN(C)C(=O)C2CCCCC2)[C@@H](C)CN([C@@H](C)CO)C(=O)c2cc(NC(=O)c3ccncc3)ccc2O1	0
O=C(C[C@@H]1CC[C@H]2[C@@H](COC[C@@H](O)CN2C(=O)c2cccnc2)O1)NC1Cc2ccccc2C1	8
